A word on the inhibition: it is the relative decrease from the control value, in per cent.

About 2,200 (0.69%) of roughly 320,000 compounds were called active. For the sample, actives were picked, then their nearest neighbours and some compounds at random. Unmarked numbers belong to inactive results. Cut-off read from the data, not from the text of the source: active = inhibition above about 43%; inactive = the rest.

The target in this test is Prolyl endopeptidase-like (Homo sapiens) (UniProt Q4J6C6). As to the kind of experiment: PREPL enzyme inhibitors, primary screen, biochemical, fluorescence polarization (AID 2751).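 Note: 0% = enzyme with DMSO and 100% = wells lacking enzyme.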 The conditions noted are these: recombinant PREPL, fluorescence polarization activity-based probe; at 5.96 µM; active compounds read high. For orientation: Polarisation of emitted light reports the rotation of a fluorescent probe.
Chain of Prolyl endopeptidase-like (Homo sapiens) (Q4J6C6 whole entry, looked up): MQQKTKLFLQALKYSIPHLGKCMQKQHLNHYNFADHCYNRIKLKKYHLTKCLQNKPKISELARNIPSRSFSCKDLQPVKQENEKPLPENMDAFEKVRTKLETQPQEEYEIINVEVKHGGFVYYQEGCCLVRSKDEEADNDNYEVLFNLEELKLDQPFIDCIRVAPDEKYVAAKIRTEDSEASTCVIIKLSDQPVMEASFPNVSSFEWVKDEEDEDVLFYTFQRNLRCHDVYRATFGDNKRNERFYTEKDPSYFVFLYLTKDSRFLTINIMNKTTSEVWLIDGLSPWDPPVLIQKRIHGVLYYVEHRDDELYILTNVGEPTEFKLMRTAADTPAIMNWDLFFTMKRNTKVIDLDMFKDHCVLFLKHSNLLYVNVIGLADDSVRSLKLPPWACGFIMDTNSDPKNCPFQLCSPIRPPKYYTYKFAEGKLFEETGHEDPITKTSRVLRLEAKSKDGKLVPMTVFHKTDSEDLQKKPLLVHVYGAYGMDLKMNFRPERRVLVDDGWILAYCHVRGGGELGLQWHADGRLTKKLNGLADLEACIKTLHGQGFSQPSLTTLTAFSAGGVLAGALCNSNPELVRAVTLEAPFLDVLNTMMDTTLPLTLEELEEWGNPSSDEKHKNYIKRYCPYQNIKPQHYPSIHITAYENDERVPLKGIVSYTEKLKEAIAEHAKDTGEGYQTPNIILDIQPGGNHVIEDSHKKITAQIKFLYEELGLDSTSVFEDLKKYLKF
Consider `Cc1ccc(NS(=O)(=O)c2ccc(N/N=C/c3ccccc3OCC(=O)O)c([N+](=O)[O-])c2)c(C)c1`, for which the inhibition is 49.9% (active).
As to `COC(=O)[C@]1(CC(C)C)N[C@H](c2ccc(SC3CCCCC3)cc2)[C@@H]2C(=O)N(C)C(=O)[C@@H]21`, the inhibition is 2.32%.
Take `Cc1ccccc1NC(=O)C1CCCN(C(=O)NCc2ccccc2)C1` (configuration not stated): the inhibition was 10.1%.
For `O=C(OCc1nc2ccccc2[nH]1)C1CCCCC1` the value was 10.5%; for `CC1CCC2(CC1)NC(=O)N(CC(=O)c1ccc3c(c1)OCO3)C2=O` (configuration not stated), 11.2%.
For `Cc1ccc(S(=O)(=O)N2CCN=C2SCc2c(F)cccc2Cl)cc1` the value was 11.2%; for `CCN1C(=O)/C(=C\N2CCN(c3ccccc3)CC2)SC1=S`, 49.4% (active).
Then `O=C(Cn1cnc2ccccc2c1=O)NNC(=O)c1ccccc1F`, with 9.97%; and `CC(C)(C)C(=O)N1CCC[C@@]1(CO)C(=O)O`, with 6.21%; and `COc1ccc(CCNC(=O)CN(c2ccccc2)S(C)(=O)=O)cc1`, with 11.1%.
In the case of `O=C(Nc1ccc(F)cc1)N1CCN(c2ccc(F)cc2)CC1`, the inhibition is 15.1%.
On to `Cc1ccccc1OCC(=O)Nc1ccc2c(c1)ncn2C`, for which the inhibition is 8.18%.
For the compound `CCC(CO)Oc1cc(NC(=O)c2cccc3ccccc23)c2ncn(C(C)C)c2c1` (configuration not stated), the inhibition was 18.7%.
With `Nc1ccc(Nc2ccccc2)cc1`, the inhibition is 94.7% (active).
With `S=C(NCCC1=CCCCC1)Nc1ccccc1`, the inhibition was 9.47%.
For `O=C1N[C@@H](c2ccccc2)COC(=O)[C@H](Cc2ccc(F)cc2)C/C=C\C[C@@H]1CC(=O)N(CCO)Cc1ccccc1` the value was 36%; for `Cc1ccc(C)c(OCC(=O)N2CCN(C(=O)c3ccco3)CC2)c1`, 1.04%.
With `CC1CCN(C(=O)c2ccc(CSc3ccc(Cl)cc3)cc2)CC1`, the inhibition is 18.7%.
For the compound `C[C@@H](CN1CCC[C@H]1CN1C(N)=NC[C@@H]1Cc1ccccc1)N1C[C@@H](Cc2ccccc2)N(CCCC2CCCC2)C1=N`, the inhibition was 54.6% (active).
With `COc1ccc(/C(O)=C2/C(=O)C(=O)N(CC3CCCO3)C2c2ccc(OC)c(OC)c2)cc1` (configuration not stated), the inhibition was 1.2%.
For the compound `Cc1ccc(C2CC(c3cccc(C)c3)n3nc(N)nc3N2)cc1` (configuration not stated), the inhibition is 54.5% (active).
On to `CN(NS(=O)(=O)c1cccs1)c1ncc(C(F)(F)F)cc1Cl`, for which the inhibition was -0.65%.
With `CCN1C(=O)c2cccc3c(N)ccc1c23`, the inhibition is 45.6% (active).
For the compound `Cn1c(CCN2CCCC2)nc2cc(NS(=O)(=O)c3ccccc3)ccc21`, the inhibition is -19%.
`CCN(Cc1ccccc1)C(=O)CN1C(=S)NC(C)(C)CC1C` (configuration not stated): the inhibition was -2.69%.
With `COc1ccc(-c2cc(C(=O)Nc3ccccc3O)c3ccccc3n2)cc1`, the inhibition was 15.1%.
Turning to `CC(=O)Nc1ccc(NC(=O)C(C)OC(=O)C2CC(=O)N(CCc3ccccc3)C2)cc1` (configuration not stated), the inhibition is 12.3%.
With `COc1cccc2c1OCC(C(=O)NCc1ccc(Cl)cc1Cl)=C2`, the inhibition was -4.06%.
As to `CCCNCc1cc(OCC)c(OCC(=O)Nc2ccccc2)cc1Br`, the inhibition is -9.46%.
Take `CCOC(=O)c1cc(C#N)c(N2CCCCC2)nc1-c1ccccc1`: the inhibition was -11.5%.
Consider `O=C(CN1CCN(c2ccc(F)cc2)CC1)Nc1ccccc1`, for which the inhibition is 9.77%.
Consider `CCc1nc2ccc(C(=O)N3CCN(c4cccc(Cl)c4)CC3)cc2nc1CC`, for which the inhibition is -11.3%.
As for `CCc1ccc(S(=O)(=O)Nc2ccc(C)c(NS(C)(=O)=O)c2)cc1`, the inhibition is -2.02%.
For the compound `CCN1/C(=C/c2ccc3ccc(C)cc3[n+]2CC)Sc2ccccc21`, the inhibition was 53.4% (active).
Consider `CCC(=C/c1sc2ccc3ccccc3c2[n+]1C)/C=C1\Sc2ccc3ccccc3c2N1C`, for which the inhibition is 90.7% (active).
For `CCCC(C(=O)NCc1ccco1)N(C(=O)CNS(=O)(=O)c1ccccc1)C1CCCC1` (configuration not stated), the inhibition was -3.85%.
`NC1=NC[C@@H](Cc2ccc(O)cc2)N1CC1CCCCC1`: the inhibition was 9.91%.
`O=C1CSc2ccc(C(=O)NCc3ccccn3)cc2N1`: the inhibition was 4.19%.
On to `Cn1c(CCN2CCCCCC2)nc2cc(NC(=O)Nc3ccccc3)ccc21`, for which the inhibition was 53% (active).
Regarding `COC(CNC(=O)Cn1ncc2ccsc2c1=O)OC`, the inhibition is 6.98%.
As for `Cc1ccc(C23CC4CC(CC(C(=O)NCC(=O)O)(C4)C2)C3)cc1`, the inhibition is 5.03%.
`COC(=O)Cc1nc2ccccc2[nH]1`: the inhibition is 47.1% (active).
Consider `O=C(Nc1cccc(S(=O)(=O)N2CCOCC2)c1)C12CC3CC(CC(C3)C1)C2`, for which the inhibition is 12.3%.
In the case of `COc1ccc2cc(C(=O)C3CCCN(C(=O)c4sc(C)nc4C)C3)ccc2c1` (configuration not stated), the inhibition was 47.9% (active).
Regarding `CCOC(=O)c1ccc(N/C(=N/S(=O)(=O)c2ccccc2)c2ccccc2)cc1`, the inhibition is -3.53%.
For `CCNc1c(NS(=O)(=O)c2ccc(C3CCCCC3)cc2)c(=O)oc2ccccc12`, the inhibition is 10.3%.
In the case of `O=C1c2cccc3cccc(c23)C(=O)N1CCCCCc1n[nH]c(=S)o1`, the inhibition was 1.95%.
With `O=C(c1ccco1)N1CCN(C(=O)C2CCCN(S(=O)(=O)c3cccc4nsnc34)C2)CC1` (configuration not stated), the inhibition was -5.71%.
For `Cn1c(CC2Sc3ccccc3NC2=O)nnc1SCC(=O)c1ccc(Cl)cc1` (configuration not stated), the inhibition was -2.92%.
For the compound `CC(C)n1cnc2c(NCc3ccccc3)cc(OCC3CCN(C)CC3)cc21`, the inhibition is 83.8% (active).
`CC(C)C[C@H](CO)Nc1nc(N(C)c2cccc(Cl)c2)c2ncn(C(C)C)c2n1`: the inhibition was 12.1%.
Consider `O=C(NCc1ccccc1Cl)C1CCC(CNc2c(N3CCCCC3)c(=O)c2=O)CC1` (configuration not stated), for which the inhibition is 0.19%.
Take `Cc1ncn(C23CC4CC(CC(O)(C4)C2)C3)n1`: the inhibition is 3.85%.
On to `O=C(C1CCCN(S(=O)(=O)c2ccc([N+](=O)[O-])cc2)C1)N1CCCCC1` (configuration not stated), for which the inhibition was 3.89%.
As to `O=C(c1ccccc1Oc1ccccc1)N1CCN(c2ccc(F)cc2)CC1`, the inhibition was -29.3%.
Turning to `O=C(CN1C(=O)NC2(CCCCC2)C1=O)NCCc1c[nH]c2ccccc12`, the inhibition is 6.75%.
For `CC(C)n1cnc2c(NCc3ccccc3)cc(N[C@@H](CO)Cc3ccccc3)cc21` the value was 62% (active).
For the compound `O=C(O)CSCc1ccc(C(=O)O)o1`, the inhibition was 7.09%.
As for `Oc1c(CN2CCCC2)cc(COCc2ccccc2)c2cccnc12`, the inhibition was 63.8% (active).
On to `COC(=O)COc1ccc(S(=O)(=O)Nc2ccc(NC(C)=O)cc2)cc1`, for which the inhibition was 3.49%.
Take `CC(OC(=O)c1ccc(S(=O)(=O)N2CCOCC2)cc1)c1ccccc1` (configuration not stated): the inhibition is -0.7%.
With `CC(C)CN(C(=O)CN1CCN(S(=O)(=O)c2ccccc2)CC1)c1c(N)n(CC(C)C)c(=O)[nH]c1=O`, the inhibition is 9.18%.
With `CC(C)(C)OC(=O)C[C@@H]1C/C=C\C[C@@H](CC(=O)N(CCO)Cc2ccccc2)C(=O)N[C@H](Cc2ccccc2)COC1=O`, the inhibition is 14.3%.
`CC(C)Oc1ccc(Oc2ccc(C(F)(F)F)cn2)cc1`: the inhibition was 14.7%.
Regarding `O=C1N=C(N2CCc3ccccc3C2)S/C1=C\c1ccc(O)cc1`, the inhibition is 47.4% (active).
For `O=C(c1cncc(Br)c1)N1CCN(c2ccc([N+](=O)[O-])cc2)CC1` the value was 17.6%; for `COCCNC(=O)Nc1ccc2nc(-c3ccco3)c(-c3ccco3)nc2c1`, 39.5%.
For the compound `CS(=O)(=O)N(CC(=O)N1CCOCC1)c1cccc(Cl)c1Cl`, the inhibition was 1.45%.
As to `CC(=O)Nc1ccc(S(=O)(=O)Nc2ccc(N3CCOCC3)c(F)c2)cc1`, the inhibition was 13.1%.
For `O=C(NC1CCCC1)C(=O)c1c[nH]c2ccccc12` the value was 9.2%.
On to `CCC(=O)Nc1cc(C(F)(F)F)ccc1N1CCCC1`, for which the inhibition was 8.09%.
With `O=S(=O)(NCC1CC1)c1ccc(F)c(Cl)c1`, the inhibition was -5.91%.
`Cc1ccc(Cn2c(SCC(=O)N/N=C/c3ccccc3OCC(=O)O)nc3ccccc32)cc1`: the inhibition is -29%.
For the compound `CN(CC(=O)Nc1ccc(Cl)c(C(F)(F)F)c1)C(=O)CCC(=O)c1ccccc1`, the inhibition was 1.31%.
Then `COc1ccc2nc(N3CCCC(O)C3)c(C#N)cc2c1` (configuration not stated), with 19.4%; and `Cc1n[nH]c(C)c1S(=O)(=O)N1CCCC(C(=O)Nc2ccc(Br)cc2)C1` (configuration not stated), with -17.7%.
Then `NC[C@H](Cc1ccccc1)NCCc1cc(C(F)(F)F)cc(C(F)(F)F)c1`, with -11.6%; and `COc1ccc(C2NC(=O)C(=O)/C2=C(\O)c2ccc(Cl)cc2)cc1OC` (configuration not stated), with 2.96%; and `O=S(=O)(O)Oc1c[nH]c2ccccc12`, with 44.5% (active).
Take `Cc1ccccc1OCC(=O)Nc1ccc(N2CCN(C(=O)C(C)C)CC2)c(Cl)c1`: the inhibition was 49.4% (active).
Then `CCc1cc(=O)oc2cc(C)cc(OCC(=O)N3CCC[C@@H]3C(=O)O)c12`, with -4.62%; and `O=C1NC(Cc2ccc(O)cc2)c2nc3ccc(Cl)cc3c(=O)n2-c2ccccc21` (configuration not stated), with 12.8%.
Regarding `Cc1cc(OC(C)C(=O)NC2CC(C)(C)NC(C)(C)C2)c2c(C)cc(=O)oc2c1` (configuration not stated), the inhibition is 2.31%.
Take `COc1cc(C)cc(CN2CCC(Cc3ccccc3)CC2)c1O`: the inhibition is -5.3%.
Consider `CCCCN1C(N)=NC[C@@H]1Cc1ccccc1`, for which the inhibition was 17.4%.
For `CCOC(=O)c1cnc(Nc2nc3ccccc3o2)nc1CSC(=S)N1CCCCC1` the value was -5.51%; for `Nc1c(C(=O)c2cccs2)sc2nsc(SCCN3CCCCC3)c12`, 48.1% (active).
For `Cc1cccc2nc(CNc3ccc(F)cc3)cn12` the value was -2.47%.
With `C=CCOc1ccc(/C=C/C(=O)OCC(=O)NC(C)c2ccc(F)cc2)cc1` (configuration not stated), the inhibition was 5.51%.
For `Cc1ccc(Cl)c(OCC(=O)N(C)CC(=O)Nc2ccc(N3CCOCC3)cc2)c1`, the inhibition was -6.09%.
Consider `O=C(N/N=C/c1cccnc1)c1cc2ccccc2cc1O`, for which the inhibition is 63.4% (active).
As for `OC(COc1ccc(F)cc1Cl)CN1CCc2ccccc2C1` (configuration not stated), the inhibition is 3.81%.

The values above are taken from PubChem BioAssay AID2751 (The Scripps Research Institute Molecular Screening Center, 2010).
